Measured values published in PubChem BioAssay (NCI).
Compounds without any hit were thinned out: in the full panel of roughly 83,000, 20% have a hit.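 Growth was measured after 48 h exposure to one concentration of compound in 96-well plates. Values under 10 count as active.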 Unmarked numbers belong to inactive results.

Tested on: SK-OV-3 ovarian
Experiment: NCI-60 one-dose screen, 48 h (100 = growth as untreated, 0 = no growth, -100 = all killed)
Conditions: 10 µM unless noted

Going from `Cn1cc(C(=O)c2nc(-c3c[nH]c4ccc(F)cc34)no2)c2cc(F)ccc21` to `Cn1cc(C(=O)c2nc(-c3c[nH]c4ccc(Br)cc34)no2)c2cc(F)ccc21`, the growth rises from 83.6% to 87.9%.

First: c1ccc(Cn2cc(-c3nc4ccccc4s3)c3cccnc32)cc1
Second: Cc1cc2c3ccccc3ccc2[n+]2ccccc12
The growth of the first is higher: 96.1% for the first, 71.5% for the second.

Compared with `O=[N+]([O-])c1ccccc1/C=N\NC(=S)N/N=C/c1ccccc1[N+](=O)[O-]`, `COc1cccc(-c2nc(SCC(=O)Nc3ccc(C(=O)/C=C/c4ccc(OC)c(OC)c4)cc3)[nH]c(=O)c2C#N)c1` is higher in growth: 69.1% for the first, 90.5% for the second.

Going from `Cc1cc(N2CCN(C)CC2)nc(NC2CCCC(Nc3ccnc4cc(Cl)ccc34)C2)n1` (centres undefined) to `Cc1ncc(C(=O)Nc2ccc(CN3CCN(C)CC3)c(C(F)(F)F)c2)cc1C#Cc1cnc2cccnn12`, the growth rises from 18.6% to 22.9%.

Going from `COCCNc1ccc2c3c(cccc13)C(=O)N(CCN(C)C)C2=O` to `Cc1ccc(/C=C2\SC(=S)N(CC(=O)NCCCN3CCOCC3)C2=O)cc1`, the growth rises from 22.9% to 82.7%.

Going from `FC(F)(F)c1[nH]ncc1-c1nc2ccc3n[nH]c(C#Cc4cccnc4)c3c2c2c1CCCC2` to `COc1ccc(-n2nc(C)c3c(Nc4ccc(NC(=O)Nc5cc(C(F)(F)F)ccc5F)cc4)ncnc32)cc1`, the growth rises from 27.8% to 29.5%.

First: O=C1Nc2c(ccc(Cl)c2Cl)/C1=C\c1cc(C(F)(F)F)cc(C(F)(F)F)c1
Second: COc1ccc(C2C(C#N)=C(N)Oc3n[nH]c(-c4cccs4)c32)cc1I (centres undefined)
The growth of the first is lower: 59.9% for the first, 92.1% for the second.
